The panel holds about 79,000 compounds, 15% with a hit somewhere; the sample as a whole holds those more often. A number with no mark means an inactive call. Activity calls are given as the source filed them. No stated cut-off is given here; in the data, active means growth inhibition above about 70%; inactive means the rest. Where a SMILES comes first, the peptide text is derived from it. [ ]: non-standard residue; d: D form. The star is where a group is joined. Ac5c = NC1(C(=O)O)CCCC1; Cbz = O=C(OCc1ccccc1)*; Boc = CC(C)(C)OC(=O)*; Dha = C=C(N)C(=O)O; tBu = CC(C)(C)*
Assays:
[1] = NCI Yeast Anticancer Drug Screen. Data for the rad50 strain (AID 155);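 further: 0% = growth of vehicle-only cultures of the same strain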; details: S. cerevisiae rad50 strain growth inhibition; at 50.0 µM; hits give high values
Procedure, shortened: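 DNA repair mutant yeast, compound exposure, growth read-out; inhibition is taken relative to vehicle.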

[2] = NCI Yeast Anticancer Drug Screen. Data for the mec2-1 strain (AID 157); details: S. cerevisiae mec2-1 strain, at 50.0 µM, hits give high values
Procedure, shortened: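 Cells of the genetically defined mec2-1 yeast strain are incubated with test compound. Inhibition of growth is calculated against vehicle-treated controls.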

[3] = NCI Yeast Anticancer Drug Screen. Data for the sgs1 mgt1 strain (AID 161);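 further: 0% = growth of cultures given vehicle only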; details: S. cerevisiae sgs1 mgt1 strain, at 50.0 µM, hits give high values
Procedure, shortened: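 Read-out: growth inhibition vs vehicle controls. Cells: mutant yeast strain deficient in DNA damage repair.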

[4] = NCI Yeast Anticancer Drug Screen. Data for the cln2 rad14 strain (AID 165);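 further: 0% = growth equal to vehicle treated cultures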; details: S. cerevisiae cln2 rad14 strain, at 50.0 µM, hits give high values
Procedure, shortened: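 The screen exposed genetically defined yeast (cln2 rad14) to test compounds and scored growth inhibition relative to vehicle-treated controls.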

[5] = NCI Yeast Anticancer Drug Screen. Data for the bub3 strain (AID 167); details: S. cerevisiae bub3 mutant strain, at 50.0 µM, hits give high values
Procedure, shortened: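 In this screen, a yeast mutant lacking normal mitotic checkpoint function is challenged with compound. Relative growth versus vehicle gives the inhibition value.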

[6] = NCI Yeast Anticancer Drug Screen. Data for the mlh1 rad18 strain (AID 175); details: S. cerevisiae mlh1 rad18 strain growth inhibition; at 50.0 µM; hits give high values
Procedure, shortened: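 Compound-treated yeast growth, normalised to vehicle controls. Strain bears defined DNA repair mutations.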

Row | Structure (SMILES) | growth inhibition [1] | growth inhibition [2] | growth inhibition [3] | growth inhibition [4] | growth inhibition [5] | growth inhibition [6]
1 | Cc1ccc(NS(=O)(=O)c2ccc(F)cc2)c(C)c1 | 15.4% | 19.1% | -2% | -14.2% | -0.2% | -9.15%
2 | NC(CSc1nc2ccccn2c1[N+](=O)[O-])C(=O)O (centres undefined) | -26.1% | -40.8% | -30.1% | 5.25% | 8.25% | -18%
3 | N=C(N)n1ncc2c1CCCC2=O | -17.4% | 19.9% | -6.1% | -20.2% | 6.1% | 1.75%
4 | CCCCOC(=O)CCCCCCCCC(=O)OCCCC | 23.6% | -9% | 2.05% | -14.1% | 0.2% | 28.4%
5 | CN(/N=C/c1cccs1)c1ccc([N+](=O)[O-])cc1[N+](=O)[O-] | -24.7% | -25.5% | 7.05% | -9.35% | -12.8% | -10.8%
6 | Cc1cc2c(cc1Cl)S(=O)(=O)OC(c1ccc([N+](=O)[O-])cc1)=N2 | -3.25% | -4.3% | -0.1% | 0.45% | 19.1% | -10.3%
7 | COc1c(O)c2c3c(cc(C)cc3c1C(C)C)OC2 | 93.3% (active) | 94.5% (active) | 94.3% (active) | 93.1% (active) | 93.4% (active) | 93.1% (active)
8 | O=C(O)Cc1ccccc1Cl | 24.4% | 32.1% | 6.55% | -23.9% | 14.8% | 17.9%
9 | CC(=O)Nc1ccc(NS(=O)(=O)c2ccc3nc(C)n(NS(=O)(=O)c4ccc(NC(C)=O)cc4)c(=O)c3c2)cc1 | 29.1% | 38% | 29.1% | 15.4% | 39.2% | 15.3%
10 | Clc1cccc(N2CCN(CCN3CCc4c([nH]c5ccccc45)C3c3cccnc3)CC2)c1 (centres undefined) | 2.2% | -21.7% | -7.85% | 9.45% | -9.75% | -12%
11 | COc1cc2c(c3c1/c(=N\N=c1/c4ccccc4n(C)c4c5c(cc(OC)c14)OC(C)(C)C=C5)c1ccccc1n3C)C=CC(C)(C)O2 | 70% (active) | 13.6% | 64.5% | 48% | 36.9% | 27.4%
12 | CC(=O)Nc1ccccc1Sc1ccccc1 | -6.5% | -17.1% | 4.35% | 15.1% | 4.6% | -20.9%
13 | O=C1c2ccccc2-c2c1c1ccccc1c(=O)n2Cc1ccccc1 | 6.1% | -14.2% | 2.85% | 8.05% | -16.9% | -63.8%
14 | COC(=O)C1(NC(=O)C(Cc2ccccc2)NC(=O)C(NC(=O)C(CCCCNC(=O)OC(C)(C)C)NC(=O)C(Cc2c[nH]c3ccccc23)NC(=O)C(Cc2ccccc2)NC(=O)OCc2ccccc2)C(C)OC(C)(C)C)CCCC1 (centres undefined) (Cbz-FWK(Boc)T(tBu)F[Ac5c]-OMe; configuration not given here) | -11.9% | -1.85% | -26.6% | 6.9% | -11.4% | -12.7%
15 | CN(C)Cc1cc(C=O)cc(CN(C)C)c1O | 10.3% | 4.6% | -29.2% | 13.4% | 10.7% | 5.8%
16 | C=C(NC(=O)CNC(=O)OCc1ccccc1)C(=O)O (Cbz-Gly-[Dha]-OH) | 3.05% | 11.2% | 7.4% | -9.85% | 15.7% | 14%
17 | COc1cc2oc(-c3ccc(O)cc3)cc(=O)c2c(OC)c1OC | -4.35% | -5.95% | -2.35% | -26.7% | 17.9% | 12.3%
18 | COc1ccccc1C(c1ccccc1OC)c1ccccc1C(=O)O | 14.5% | -3.35% | 5.75% | 15% | 6.05% | 26.9%
19 | O=[N+]([O-])c1ccc(-c2csc(N=Nc3c(O)[nH]c4ccccc34)n2)cc1 | -31.2% | -20.2% | -22.4% | -16.7% | -31.4% | -46.4%

Source: PubChem BioAssay (NCI)
